Measurements reported in ChEMBL document CHEMBL1961873, “Compounds: GSK PKIS; Assays: Nanosyn kinase panel” (2012).

How the values were obtained:
[1] = target: Mitogen-activated protein kinase 3 (Homo sapiens) (UniProt P27361); conditions: at 1 µM;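 note: values are mean percent inhibition of MAPK3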
[2] = target: SRSF protein kinase 3 (Homo sapiens) (UniProt Q9UPE1); conditions: at 0.1 µM
[3] = target: SRSF protein kinase 3 (Homo sapiens) (UniProt Q9UPE1); conditions: at 1 µM
[4] = target: Mitogen-activated protein kinase 14 (Homo sapiens) (UniProt Q16539); conditions: at 0.1 µM
[5] = target: Mitogen-activated protein kinase 14 (Homo sapiens) (UniProt Q16539); conditions: at 1 µM
[6] = target: Mitogen-activated protein kinase 11 (Homo sapiens) (UniProt Q15759); conditions: at 0.1 µM
[7] = target: Mitogen-activated protein kinase 11 (Homo sapiens) (UniProt Q15759); conditions: at 1 µM
[8] = target: T1, Mitogen-activated protein kinase 13 (Homo sapiens) (UniProt O15264); conditions: at 0.1 µM
T1 sequence (whole entry): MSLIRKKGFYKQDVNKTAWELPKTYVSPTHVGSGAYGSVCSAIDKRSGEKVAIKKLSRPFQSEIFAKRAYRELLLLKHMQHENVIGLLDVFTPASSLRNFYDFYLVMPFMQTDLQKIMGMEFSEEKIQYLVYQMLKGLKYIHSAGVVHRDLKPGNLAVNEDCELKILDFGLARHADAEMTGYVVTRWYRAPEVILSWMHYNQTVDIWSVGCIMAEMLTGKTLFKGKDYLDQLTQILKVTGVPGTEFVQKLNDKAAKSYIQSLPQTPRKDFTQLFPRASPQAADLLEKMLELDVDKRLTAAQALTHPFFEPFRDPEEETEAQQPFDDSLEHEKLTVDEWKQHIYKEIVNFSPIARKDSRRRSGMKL

[9] = target: T1, Mitogen-activated protein kinase 13 (Homo sapiens); conditions: at 1 µM
[10] = target: T2, Mitogen-activated protein kinase 12 (Homo sapiens) (UniProt P53778); conditions: at 0.1 µM
T2 sequence (whole entry): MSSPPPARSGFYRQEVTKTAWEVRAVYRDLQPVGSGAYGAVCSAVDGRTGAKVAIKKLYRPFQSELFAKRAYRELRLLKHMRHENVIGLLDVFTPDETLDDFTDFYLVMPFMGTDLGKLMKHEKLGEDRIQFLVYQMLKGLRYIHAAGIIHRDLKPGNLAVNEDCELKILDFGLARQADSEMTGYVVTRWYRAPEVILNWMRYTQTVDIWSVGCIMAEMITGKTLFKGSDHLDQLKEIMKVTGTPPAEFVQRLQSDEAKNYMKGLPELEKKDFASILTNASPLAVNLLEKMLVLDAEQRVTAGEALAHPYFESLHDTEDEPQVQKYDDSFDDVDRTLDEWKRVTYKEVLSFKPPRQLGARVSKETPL

[11] = target: T2, Mitogen-activated protein kinase 12 (Homo sapiens); conditions: at 1 µM
[12] = target: SRSF protein kinase 1 (Homo sapiens) (UniProt Q96SB4); conditions: at 0.1 µM
[13] = target: SRSF protein kinase 1 (Homo sapiens) (UniProt Q96SB4); conditions: at 1 µM
[14] = target: Phosphatidylinositol 4,5-bisphosphate 3-kinase catalytic subunit alpha isoform (Homo sapiens) (UniProt P42336); conditions: at 0.1 µM
[15] = target: Phosphatidylinositol 4,5-bisphosphate 3-kinase catalytic subunit alpha isoform (Homo sapiens) (UniProt P42336); conditions: at 1 µM
[16] = target: T3, Phosphatidylinositol 4,5-bisphosphate 3-kinase catalytic subunit delta isoform (Homo sapiens) (UniProt O00329); conditions: at 0.1 µM
T3 sequence (whole entry): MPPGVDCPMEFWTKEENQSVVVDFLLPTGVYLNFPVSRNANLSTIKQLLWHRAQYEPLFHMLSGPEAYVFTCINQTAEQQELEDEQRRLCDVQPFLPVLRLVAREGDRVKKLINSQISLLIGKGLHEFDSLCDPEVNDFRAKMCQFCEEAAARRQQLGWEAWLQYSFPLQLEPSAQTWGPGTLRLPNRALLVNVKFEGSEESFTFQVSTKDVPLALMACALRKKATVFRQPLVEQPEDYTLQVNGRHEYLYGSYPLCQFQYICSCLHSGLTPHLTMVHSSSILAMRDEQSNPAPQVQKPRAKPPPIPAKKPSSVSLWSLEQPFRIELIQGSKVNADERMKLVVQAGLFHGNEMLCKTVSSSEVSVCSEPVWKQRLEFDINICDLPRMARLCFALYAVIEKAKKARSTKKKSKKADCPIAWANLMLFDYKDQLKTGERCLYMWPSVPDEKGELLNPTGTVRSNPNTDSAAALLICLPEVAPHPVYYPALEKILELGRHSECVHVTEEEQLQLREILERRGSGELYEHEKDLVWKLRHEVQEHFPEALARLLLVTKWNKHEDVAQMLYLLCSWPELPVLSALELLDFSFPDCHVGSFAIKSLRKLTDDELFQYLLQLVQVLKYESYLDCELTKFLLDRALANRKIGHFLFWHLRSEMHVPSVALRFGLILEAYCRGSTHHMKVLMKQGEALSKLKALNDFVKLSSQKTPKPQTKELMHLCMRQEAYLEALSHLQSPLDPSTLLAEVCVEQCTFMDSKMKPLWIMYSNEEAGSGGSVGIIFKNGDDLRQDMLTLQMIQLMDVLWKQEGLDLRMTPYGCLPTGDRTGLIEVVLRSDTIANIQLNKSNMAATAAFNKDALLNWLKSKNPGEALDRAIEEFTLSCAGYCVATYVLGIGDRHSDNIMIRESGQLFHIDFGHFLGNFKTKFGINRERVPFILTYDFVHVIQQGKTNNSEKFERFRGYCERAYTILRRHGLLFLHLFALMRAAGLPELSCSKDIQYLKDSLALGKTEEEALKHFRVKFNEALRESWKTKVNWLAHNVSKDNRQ

[17] = target: T3, Phosphatidylinositol 4,5-bisphosphate 3-kinase catalytic subunit delta isoform (Homo sapiens); conditions: at 1 µM
[18] = target: Phosphatidylinositol 4-kinase beta (Homo sapiens) (UniProt Q9UBF8); conditions: at 0.1 µM
[19] = target: Phosphatidylinositol 4-kinase beta (Homo sapiens) (UniProt Q9UBF8); conditions: at 1 µM
[20] = target: Sphingosine kinase 1 (Homo sapiens) (UniProt Q9NYA1); conditions: at 0.1 µM;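 note: mean percent inhibition of SPHK1 activity, measured within the GSK PKIS screening panel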
Sphingosine kinase 1 (Homo sapiens), sequence (Q9NYA1 whole entry): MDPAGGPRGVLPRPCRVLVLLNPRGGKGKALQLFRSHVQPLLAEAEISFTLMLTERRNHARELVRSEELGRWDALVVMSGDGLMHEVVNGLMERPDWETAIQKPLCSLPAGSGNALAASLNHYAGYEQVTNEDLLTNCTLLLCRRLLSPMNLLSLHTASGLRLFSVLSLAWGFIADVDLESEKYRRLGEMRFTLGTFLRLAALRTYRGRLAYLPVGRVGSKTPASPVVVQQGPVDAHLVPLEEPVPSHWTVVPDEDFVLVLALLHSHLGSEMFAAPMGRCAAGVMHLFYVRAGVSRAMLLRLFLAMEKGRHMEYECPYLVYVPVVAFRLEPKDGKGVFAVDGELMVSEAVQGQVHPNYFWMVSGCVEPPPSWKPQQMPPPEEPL

Mitogen-activated protein kinase 3 (Homo sapiens), sequence (P27361 whole entry): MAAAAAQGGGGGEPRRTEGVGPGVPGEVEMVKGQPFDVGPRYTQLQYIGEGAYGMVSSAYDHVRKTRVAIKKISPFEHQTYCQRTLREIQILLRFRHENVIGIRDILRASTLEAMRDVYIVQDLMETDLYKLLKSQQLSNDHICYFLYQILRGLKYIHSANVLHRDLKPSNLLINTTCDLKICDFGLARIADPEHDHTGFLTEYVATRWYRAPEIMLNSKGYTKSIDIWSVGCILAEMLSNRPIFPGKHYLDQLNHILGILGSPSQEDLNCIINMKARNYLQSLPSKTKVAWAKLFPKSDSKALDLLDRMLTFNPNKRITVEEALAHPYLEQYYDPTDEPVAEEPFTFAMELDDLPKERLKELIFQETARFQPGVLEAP
Phosphatidylinositol 4-kinase beta (Homo sapiens), sequence (Q9UBF8 2-816 limits assumed): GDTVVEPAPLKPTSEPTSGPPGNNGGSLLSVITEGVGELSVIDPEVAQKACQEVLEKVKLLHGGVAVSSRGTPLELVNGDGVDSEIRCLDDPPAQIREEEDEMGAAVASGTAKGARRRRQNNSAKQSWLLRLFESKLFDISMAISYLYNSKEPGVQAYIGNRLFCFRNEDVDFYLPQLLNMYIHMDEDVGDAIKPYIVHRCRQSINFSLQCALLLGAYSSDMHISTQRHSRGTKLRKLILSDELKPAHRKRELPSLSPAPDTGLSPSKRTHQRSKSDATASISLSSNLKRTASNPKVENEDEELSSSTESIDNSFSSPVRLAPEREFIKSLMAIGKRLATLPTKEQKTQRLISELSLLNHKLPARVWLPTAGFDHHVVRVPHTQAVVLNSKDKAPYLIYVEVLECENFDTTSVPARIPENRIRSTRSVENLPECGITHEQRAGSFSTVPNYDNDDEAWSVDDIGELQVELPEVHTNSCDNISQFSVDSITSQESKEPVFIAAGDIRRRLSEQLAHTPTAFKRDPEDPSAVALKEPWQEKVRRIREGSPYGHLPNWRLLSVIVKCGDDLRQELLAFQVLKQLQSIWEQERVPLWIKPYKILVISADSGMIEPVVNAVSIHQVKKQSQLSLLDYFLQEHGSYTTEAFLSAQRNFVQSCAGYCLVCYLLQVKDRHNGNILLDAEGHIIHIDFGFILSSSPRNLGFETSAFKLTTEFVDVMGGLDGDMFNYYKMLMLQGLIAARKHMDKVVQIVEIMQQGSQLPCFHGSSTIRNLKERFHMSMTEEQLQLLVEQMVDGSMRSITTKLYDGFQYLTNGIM
SRSF protein kinase 3 (Homo sapiens), sequence (Q9UPE1 whole entry): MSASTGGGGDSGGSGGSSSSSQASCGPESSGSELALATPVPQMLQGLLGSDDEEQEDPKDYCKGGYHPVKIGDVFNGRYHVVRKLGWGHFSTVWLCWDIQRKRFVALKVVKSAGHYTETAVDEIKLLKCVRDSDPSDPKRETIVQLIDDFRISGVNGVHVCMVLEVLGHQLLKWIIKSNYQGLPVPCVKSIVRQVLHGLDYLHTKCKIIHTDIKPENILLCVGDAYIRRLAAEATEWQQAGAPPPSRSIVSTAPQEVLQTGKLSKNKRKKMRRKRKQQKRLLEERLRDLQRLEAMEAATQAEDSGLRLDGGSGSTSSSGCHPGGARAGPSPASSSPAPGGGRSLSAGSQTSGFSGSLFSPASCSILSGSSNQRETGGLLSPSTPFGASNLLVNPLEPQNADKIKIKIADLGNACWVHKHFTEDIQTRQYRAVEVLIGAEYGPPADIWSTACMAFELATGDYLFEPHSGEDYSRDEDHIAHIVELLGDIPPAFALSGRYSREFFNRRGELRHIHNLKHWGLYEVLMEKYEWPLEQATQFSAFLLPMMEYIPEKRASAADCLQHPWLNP
SRSF protein kinase 1 (Homo sapiens), sequence (Q96SB4 whole entry, canonical isoform): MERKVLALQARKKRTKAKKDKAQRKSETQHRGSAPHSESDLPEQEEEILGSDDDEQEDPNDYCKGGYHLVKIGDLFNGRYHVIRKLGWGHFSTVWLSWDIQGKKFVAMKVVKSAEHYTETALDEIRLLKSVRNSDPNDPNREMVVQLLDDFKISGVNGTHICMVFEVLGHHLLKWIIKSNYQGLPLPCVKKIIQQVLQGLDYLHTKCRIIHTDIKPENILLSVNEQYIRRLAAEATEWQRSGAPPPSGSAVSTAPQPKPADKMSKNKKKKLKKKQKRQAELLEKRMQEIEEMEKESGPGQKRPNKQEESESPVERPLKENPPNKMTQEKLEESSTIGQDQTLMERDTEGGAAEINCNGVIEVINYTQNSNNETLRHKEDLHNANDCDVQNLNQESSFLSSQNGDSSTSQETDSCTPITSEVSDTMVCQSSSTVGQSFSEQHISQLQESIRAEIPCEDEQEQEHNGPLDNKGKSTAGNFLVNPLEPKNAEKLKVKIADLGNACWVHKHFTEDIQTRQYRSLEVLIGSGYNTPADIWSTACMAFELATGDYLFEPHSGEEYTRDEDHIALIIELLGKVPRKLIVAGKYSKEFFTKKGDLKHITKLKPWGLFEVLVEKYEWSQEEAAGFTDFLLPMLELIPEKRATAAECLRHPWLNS
Mitogen-activated protein kinase 14 (Homo sapiens), sequence (Q16539 whole entry): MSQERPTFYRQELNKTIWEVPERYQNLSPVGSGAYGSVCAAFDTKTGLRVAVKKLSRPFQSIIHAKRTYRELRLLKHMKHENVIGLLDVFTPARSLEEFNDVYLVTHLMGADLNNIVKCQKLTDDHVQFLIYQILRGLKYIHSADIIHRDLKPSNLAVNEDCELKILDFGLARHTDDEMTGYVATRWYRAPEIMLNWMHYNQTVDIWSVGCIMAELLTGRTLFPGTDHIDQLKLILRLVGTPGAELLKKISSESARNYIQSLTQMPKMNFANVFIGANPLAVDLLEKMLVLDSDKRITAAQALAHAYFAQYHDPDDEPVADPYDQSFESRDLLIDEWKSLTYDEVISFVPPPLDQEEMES
Mitogen-activated protein kinase 11 (Homo sapiens), sequence (Q15759 whole entry): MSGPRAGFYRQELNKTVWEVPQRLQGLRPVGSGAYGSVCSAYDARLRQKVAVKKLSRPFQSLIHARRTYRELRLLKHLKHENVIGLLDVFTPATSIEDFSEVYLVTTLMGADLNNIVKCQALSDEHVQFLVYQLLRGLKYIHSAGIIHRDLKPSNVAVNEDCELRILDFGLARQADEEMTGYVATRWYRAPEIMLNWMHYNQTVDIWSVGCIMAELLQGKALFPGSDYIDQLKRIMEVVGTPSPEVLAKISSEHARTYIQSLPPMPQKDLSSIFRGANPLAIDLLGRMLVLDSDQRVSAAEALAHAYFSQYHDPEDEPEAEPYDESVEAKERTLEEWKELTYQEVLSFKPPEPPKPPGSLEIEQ
Phosphatidylinositol 4,5-bisphosphate 3-kinase catalytic subunit alpha isoform (Homo sapiens), sequence (P42336 whole entry, canonical isoform): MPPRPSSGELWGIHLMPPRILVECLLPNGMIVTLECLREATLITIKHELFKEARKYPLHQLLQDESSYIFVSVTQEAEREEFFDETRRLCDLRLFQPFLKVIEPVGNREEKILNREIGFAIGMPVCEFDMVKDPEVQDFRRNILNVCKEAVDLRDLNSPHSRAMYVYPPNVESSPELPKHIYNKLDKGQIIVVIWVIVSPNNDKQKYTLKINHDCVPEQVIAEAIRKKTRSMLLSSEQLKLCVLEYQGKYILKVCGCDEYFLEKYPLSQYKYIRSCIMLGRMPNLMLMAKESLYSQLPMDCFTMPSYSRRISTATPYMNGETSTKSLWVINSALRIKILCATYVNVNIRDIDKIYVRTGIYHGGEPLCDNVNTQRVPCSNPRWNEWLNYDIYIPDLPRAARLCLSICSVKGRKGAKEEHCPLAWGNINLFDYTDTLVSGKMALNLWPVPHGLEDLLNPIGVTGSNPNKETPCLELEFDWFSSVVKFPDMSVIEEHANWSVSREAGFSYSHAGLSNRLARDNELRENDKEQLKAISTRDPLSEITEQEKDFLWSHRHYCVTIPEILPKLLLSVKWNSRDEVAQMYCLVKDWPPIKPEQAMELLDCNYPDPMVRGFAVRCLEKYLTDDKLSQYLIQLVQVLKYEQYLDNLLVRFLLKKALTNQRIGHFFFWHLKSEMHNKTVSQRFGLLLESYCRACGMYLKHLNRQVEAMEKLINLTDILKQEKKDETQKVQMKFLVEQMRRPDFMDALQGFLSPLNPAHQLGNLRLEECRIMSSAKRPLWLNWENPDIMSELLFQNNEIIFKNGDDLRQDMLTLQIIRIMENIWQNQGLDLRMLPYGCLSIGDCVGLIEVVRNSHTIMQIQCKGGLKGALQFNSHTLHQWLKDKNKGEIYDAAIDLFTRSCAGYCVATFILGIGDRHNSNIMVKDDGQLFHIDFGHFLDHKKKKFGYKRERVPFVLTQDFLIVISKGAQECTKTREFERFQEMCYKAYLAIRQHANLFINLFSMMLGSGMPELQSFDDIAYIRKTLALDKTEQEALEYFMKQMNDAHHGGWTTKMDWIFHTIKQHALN

SMILES	inhibition [1]	inhibition [2]	inhibition [3]	inhibition [4]	inhibition [5]	inhibition [6]	inhibition [7]	inhibition [8]	inhibition [9]	inhibition [10]	inhibition [11]	inhibition [12]	inhibition [13]	inhibition [14]	inhibition [15]	inhibition [16]	inhibition [17]	inhibition [18]	inhibition [19]	inhibition [20]
CCn1c(-c2nonc2N)nc2c(C#CC(C)(C)O)nc(OC[C@@H](N)c3ccccc3)cc21	1.84%	0.05%	3.01%	1.93%	1.14%	-1.91%	1.34%	-0.23%	-0.87%	-1.46%	-0.24%	0.57%	-0.56%	-3.76%	-3.41%	-2.59%	-3.08%	0.16%	2.95%	0.21%
[O-][S+]1CCN(Cc2ccc(-c3ccc4ncnc(Nc5ccc(OCc6ccccc6)c(F)c5)c4c3)o2)CC1	-0.07%	-1.09%	-1.23%	1.59%	8.77%	3.66%	6.24%	-1.08%	3.34%	0.27%	2.56%	-2.36%	-4.42%	1.82%	3.14%	2.61%	5.44%	-0.3%	-1.35%	-0.6%
COC(=O)Nc1nc2cc(Oc3ccc(NC(=O)Nc4cccc(C(=O)O)c4)cc3)ccc2[nH]1	2.25%	1.98%	3.99%	-1.1%	1.12%	0.94%	-1.18%	-0.17%	-0.69%	0.51%	-0.37%	-0.09%	3.15%	-0.54%	-3.19%	-1.33%	-1.97%	2.72%	-1.03%	0.94%
Cc1cccc(-c2n[nH]cc2-c2ccc3ncccc3n2)n1	0.82%	-1.48%	-0.43%	2.51%	12%	-0.93%	0.8%	1.23%	-0.48%	0.84%	0.57%	-1.35%	-1.16%	-0.95%	1.78%	-0.15%	0.53%	1.57%	4.48%	-2.56%
N#Cc1c(NC(=O)c2cccc3ccccc23)sc2c1CCCC2	0.11%	-0.61%	-2.89%	2.97%	5.23%	0.78%	4.42%	2.16%	3.76%	2.38%	2.56%	-2.33%	-3.29%	1.58%	4.62%	2.32%	4.96%	-2.84%	-0.74%	-0.7%
CCc1cccc(NC(=O)Nc2ccc(Oc3ccc4nc(NC(=O)OC)[nH]c4c3)cc2)c1	2.79%	1.41%	2.28%	2.41%	3.05%	1.54%	6.14%	0.54%	0.33%	-0.64%	1.54%	0.34%	1.37%	0.8%	2.44%	0.28%	3.23%	5.24%	-4.52%	–
Cc1cc(O)cc(C)c1/C=C/c1cncc(-c2nn[nH]n2)c1	5.1%	0.25%	-0.18%	8.41%	12.6%	3.52%	3.01%	3.42%	5.1%	1.46%	3.07%	-1.87%	-2.36%	3.19%	5.13%	2.19%	6.52%	-5.96%	-0.98%	0.56%
Cc1ccc(NC(=O)c2ccnc(N3CCCC3)c2)cc1-c1ccc(C(=O)NCC2CC2)cc1	3.65%	-0.5%	-0.3%	38.3%	79.6%	40.9%	78.9%	3.45%	5.79%	4.49%	4.14%	-2.03%	-3.61%	4.02%	14.5%	3.4%	14.4%	-4.29%	-0.13%	-0.32%
O=C1NC(=O)C(N2CCc3ccccc32)=C1c1ccc(Cl)cc1	2.62%	1.04%	-0.52%	3.97%	8.43%	5.07%	4.84%	1.06%	5.95%	3.98%	3.35%	-1.77%	-3.78%	4.21%	6.29%	3.6%	5.56%	-1.76%	-1.34%	–
CNC(=O)c1cncc(/C=C/c2c(Cl)cccc2Cl)c1	3.8%	2.22%	0.6%	6.41%	8.04%	2.44%	4.25%	3.64%	5.05%	3.45%	6.19%	-3.5%	-0.45%	2.99%	2.83%	0.54%	0.66%	-0.69%	2.57%	-1.45%
CCn1c(-c2nonc2N)nc2c(N3CCCC3)nccc21	1.82%	0.04%	-1.21%	1.24%	-3.47%	0.58%	2.54%	-0.53%	-1.01%	0.01%	-1.61%	0.36%	0.58%	-1.75%	-0.26%	0.19%	0.29%	-6.46%	-2.5%	2.26%
COc1ccc(-c2ccncc2)cc1C(N)=O	5.57%	0.64%	-1.37%	7.77%	9.51%	-0.28%	5.04%	5.1%	6.16%	4.29%	5.57%	-3.43%	-2.49%	5.07%	4.31%	2.29%	3.83%	-1.68%	4.03%	1.01%
O=C1Nc2ccc(C(=O)c3ccco3)cc2C1=Cc1cc(Cl)c(O)c(Cl)c1	3.14%	-3.06%	0.75%	2.28%	6.71%	1.71%	3.75%	0.88%	2.9%	0.31%	5.17%	-1.28%	1.6%	21.6%	69.1%	8.04%	24.9%	37.4%	80.7%	7.33%
